Assay outcomes: PubChem, Broad Institute
T cruzi growth-1 – T. cruzi proliferation inhibition; T. cruzi beta-gal in NIH3T3, GalScreen luminescence, 90 h; inhibition, % at 8.34 µM; actives 5.9% (n = 77,000); AID 624255;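 active means mean inhibition above about 93%, with at least 55% of replicates each passing it, limit read from the data, passing the limit was not always enough; inconclusive means only one of those two conditions holds; inactive means neither condition holds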
Pf Dd2 inh – P. falciparum Dd2 growth inhibition; SYBR Green, 72 h; stronger effect = lower value; AID 1159554; activity change, % at 10 µM; actives 2.3% (n = 94,000); in the data active means activity change below about -80%; inconclusive means no clear call, values can overlap the other calls
C diff growth – blocks growth of Clostridium difficile; Clostridium difficile clinical isolate growth, OD600, 24 h; stronger effect = lower value; growth activity, negative = inhibition, % at 16 µg/mL (by protocol); actives 0.25% (n = 86,000);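 active means mean growth activity at or below -80% and every replicate also at or below -80%; inconclusive means mean at or below -80% but some replicate above -80%; inactive means mean growth activity above -80%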;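 further: 0% = DMSO wells and -100% = levofloxacin 16 µg/mL wells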
T cruzi growth-2 – inhibitors of T. cruzi proliferation. shares compounds with T cruzi growth-1. T. cruzi beta-gal in NIH3T3, GalScreen luminescence, 90 h. inhibition, % at 8.35 µM. actives 72% (n = 5,600). AID 651739;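 active means mean replicate inhibition above about 95% and at least 55% of replicates individually reaching it, limit read from the data; inconclusive means only one of the two criteria is met; inactive means neither criterion is met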
T cruzi growth-3 – blocks T. cruzi growth in NIH3T3 host cells. actives 21% (n = 5,600). T. cruzi beta-gal in NIH3T3, GalScreen luminescence, 90 h. inhibition, % at 2.09 µM. shares compounds with T cruzi growth-1;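 active means mean inhibition above about 95%, with at least 55% of replicates also reaching it, limit read from the data; inconclusive means meets just one of the two conditions; inactive means meets neither condition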;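 further: plate controls were neutral control median for no effect and positive control median for full effect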
NIH3T3 tox – NIH/3T3 (mouse) viability loss; actives 14% (n = 5,600); shares compounds with T cruzi growth-1; AID 651742; cytotoxicity (signal decrease), % at 8.35 µM; NIH/3T3 viability, CellTiter-Glo ATP luminescence, 90 h;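 active means mean signal decrease across replicates above about 35% based on untreated-well scatter, with enough replicates individually passing, limit read from the data; inconclusive means no rule stated though some were filed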;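 further: 0% = median of neutral control wells and 100% = median of positive control wells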
NIH3T3 tox 2 – NIH/3T3 (mouse) viability loss | NIH/3T3 viability, CellTiter-Glo ATP luminescence, 90 h | inhibition, % at 24.9 µM | AID 651744 | shares compounds with T cruzi growth-1 | actives 56% (n = 5,600);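 active means mean loss of cell viability signal at or above a set limit, and enough replicates individually reaching it; inconclusive means meets only the mean limit or only the replicate share; inactive means meets neither condition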;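 further: 0% = median of neutral control wells and 100% = median of positive control wells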
Starred values were filed as active, the others as inactive; ? = inconclusive; nt = no result shown; + = active, no number; ! = a repeat was not active. Hits are enriched below; roughly 6.7% of the tested compounds scored in any of these assays.

SMILES | T cruzi growth-1 | Pf Dd2 inh | C diff growth | T cruzi growth-2 | T cruzi growth-3 | NIH3T3 tox | NIH3T3 tox 2
CN1C(=O)c2cc(NC(=O)Nc3ccccc3)ccc2OC[C@@H]2O[C@H](CC(=O)O)CC[C@H]21 | -23 | nt | nt | nt | nt | nt | nt
COc1ccc(S(=O)(=O)N(C)C[C@H]2Oc3c(NC(=O)c4nc5ccccc5s4)cccc3C(=O)N([C@@H](C)CO)C[C@H]2C)cc1 | 16 | -61 | -1 | nt | nt | nt | nt
C[C@@H]1CCCCO[C@H](CN(C)S(=O)(=O)c2ccccc2)[C@@H](C)CN([C@H](C)CO)C(=O)c2cc(NC(=O)Nc3ccc(C(F)(F)F)cc3)ccc2O1 | 115* | -75 | 2 | ? | -28 | 13 | 2
C[C@H]1CN([C@@H](C)CO)S(=O)(=O)c2ccc(C#CCN(C)C)cc2O[C@H]1CN(C)Cc1ccncc1 | 28 | -9 | 2 | nt | nt | nt | nt
CS(=O)(=O)N1CC2(C1)[C@@H](c1ccccc1)[C@@H](CO)N2Cc1ccccn1 | nt | -28 | 6 | nt | nt | nt | nt
C[C@@H]1CCCCO[C@H](CN(C)C(=O)Nc2ccc3c(c2)OCO3)[C@H](C)CN([C@@H](C)CO)C(=O)c2cc(NS(=O)(=O)c3cccs3)ccc2O1 | 50 | -43 | 7 | nt | nt | nt | nt
C[C@@H]1CCCCO[C@H](CN(C)S(=O)(=O)c2ccccc2)[C@@H](C)CN([C@H](C)CO)C(=O)c2cc(NC(=O)Nc3cccc4ccccc34)ccc2O1 | 58 | 6 | 1 | nt | nt | nt | nt
C[C@H](CO)N1C[C@H](C)[C@@H](CN(C)Cc2ccc3c(c2)OCO3)OCCCC[C@H](C)Oc2ccc(NS(=O)(=O)c3ccc(F)cc3)cc2C1=O | 69 | -50 | nt | nt | nt | nt | nt
CC(C)CC#Cc1ccc2c(c1)O[C@@H](CN(C)CC1CCCC1)[C@H](C)CN([C@@H](C)CO)S2(=O)=O | nt | -70 | 16 | nt | nt | nt | nt
C[C@H]1CN([C@@H](C)CO)S(=O)(=O)c2ccc(-c3ccccc3F)cc2O[C@@H]1CN(C)S(C)(=O)=O | -48 | 15 | -10 | nt | nt | nt | nt
CC(C)CC#Cc1cnc2c(c1)C(=O)N([C@@H](C)CO)C[C@@H](C)[C@H](CN(C)C(=O)C1CCCCC1)O2 | ? | -53 | -3 | ? | 32 | -10 | 81*
O=C(c1cccc(F)c1)N1C[C@H]2[C@@H](c3ccccc31)[C@H](CO)N2C(=O)C1CCOCC1 | 50 | -32 | -4 | nt | nt | nt | nt
C[C@@H]1CN([C@@H](C)CO)C(=O)c2cc(NC(=O)Nc3ccccc3)ccc2O[C@@H](C)CCCCO[C@H]1CN(C)C(=O)c1ccccc1 | nt | -49 | nt | nt | nt | nt | nt
CC(C)NC(=O)NCC[C@H]1CC[C@@H](NC(=O)Nc2ccccc2)[C@@H](CO)O1 | 43 | -3 | nt | nt | nt | nt | nt
CCCN(C)C[C@H]1Oc2cc(C#CC(C)C)ccc2S(=O)(=O)N([C@@H](C)CO)C[C@H]1C | 94 | -35 | 5 | nt | nt | nt | nt
O=C(NC1CCC1)[C@@H]1[C@@H](CO)[C@@H]2Cn3c(ccc(-c4ccccc4)c3=O)[C@@H]2N1CC1CC1 | nt | 19 | 10 | nt | nt | nt | nt
C[C@H](CO)N1C[C@H](C)[C@H](CN(C)S(C)(=O)=O)Oc2ncc(C#CC3CCCCC3)cc2C1=O | 86 | 0 | -6 | nt | nt | nt | nt
C[C@H](CO)N1C[C@H](C)[C@@H](CN(C)S(C)(=O)=O)Oc2ncc(C3=CCCCC3)cc2C1=O | 37 | 30 | nt | nt | nt | nt | nt
CN(C)c1ccc2c(c1)[C@@H]1C[C@@H](CC(=O)NCc3cc(F)ccc3F)O[C@@H](CO)[C@@H]1O2 | + | -87* | nt | 72 | 28 | -9 | 9
C[C@H]1CN([C@@H](C)CO)S(=O)(=O)c2ccc(C#Cc3ccc(F)cc3)cc2O[C@@H]1CN(C)C(=O)NC1CCCC1 | 117* | -80 | 5 | 101* | 74 | -15 | 107*
COc1ccc(NC(=O)Nc2ccc3c(c2)C(=O)N([C@H](C)CO)C[C@@H](C)[C@H](CN(C)C(=O)Nc2ccc(F)cc2)OCCCC[C@@H](C)O3)cc1 | 112* | -27 | 1 | 98* | 104* | -6 | -10
CC(C)CC#Cc1cnc2c(c1)C(=O)N([C@H](C)CO)C[C@@H](C)[C@H](CN(C)Cc1cccc(F)c1)O2 | 103* | -52 | -2 | 106* | 46 | 24 | 102*
Cc1ccc(S(=O)(=O)N(C)C[C@@H]2OCCCC[C@@H](C)Oc3ccc(NS(=O)(=O)c4cccs4)cc3C(=O)N([C@@H](C)CO)C[C@H]2C)cc1 | 86 | -43 | nt | nt | nt | nt | nt
C[C@@H]1CN([C@H](C)CO)C(=O)c2cccc(NS(=O)(=O)c3cccs3)c2O[C@H]1CN(C)Cc1ccc(Cl)c(Cl)c1 | 46 | -3 | 4 | nt | nt | nt | nt
C[C@H]1CCCCO[C@H](CN(C)C(=O)C2CCCCC2)[C@@H](C)CN([C@@H](C)CO)C(=O)c2cc(NC(=O)Nc3ccc(C(F)(F)F)cc3)ccc2O1 | 121* | ? | -6 | 96* | 111* | -4 | 31*
SMILES | T cruzi growth-1 | Pf Dd2 inh | C diff growth | T cruzi growth-2 | T cruzi growth-3 | NIH3T3 tox | NIH3T3 tox 2
CN(C)CC(=O)N1[C@@H](C#N)[C@H](c2ccc(C#CC3CC3)cc2)[C@@H]1CO | 96* | 0 | 0 | 97* | 45 | -19 | -10
COc1ccc(S(=O)(=O)Nc2ccc3c(c2)CC(=O)N([C@H](C)CO)C[C@H](C)[C@@H](CN(C)C(=O)Nc2ccccc2)O3)cc1 | 5 | 8 | -1 | nt | nt | nt | nt
C[C@H]1CN([C@@H](C)CO)C(=O)c2cc(C#Cc3cccc(F)c3)cnc2O[C@H]1CN(C)C(=O)C1CCCCC1 | 99 | -73 | nt | nt | nt | nt | nt
CO[C@H]1CN(C)C(=O)c2cc(NS(=O)(=O)c3cn(C)cn3)ccc2OC[C@H](C)N(Cc2cccc(F)c2)C[C@@H]1C | nt | -8 | nt | nt | nt | nt | nt
CN1C(=O)c2cc(NC(=O)NC3CCCC3)ccc2OC[C@@H]2O[C@H](CC(=O)NC3CCC3)CC[C@H]21 | 14 | -21 | 1 | nt | nt | nt | nt
N#Cc1ccc(-c2ccc3c(c2)[C@H]2[C@H](CCN2C(=O)c2ccc4c(c2)OCO4)[C@H](CO)N3)cc1 | 25 | -21 | -4 | nt | nt | nt | nt
O=C(C[C@@H]1C[C@@H]2c3cc(NC(=O)Nc4ccccc4)ccc3O[C@@H]2[C@H](CO)O1)NCc1ccccc1 | 59 | -46 | -14 | nt | nt | nt | nt
Cc1noc(C)c1NC(=O)Nc1ccc2c(c1)C(=O)N([C@H](C)CO)C[C@H](C)[C@@H](CN(C)C(=O)Nc1ccc(C(F)(F)F)cc1)OCCCC[C@H](C)O2 | 70 | -77 | 0 | nt | nt | nt | nt
C[C@H]1CCCCO[C@H](CN(C)Cc2ccncc2)[C@@H](C)CN([C@@H](C)CO)C(=O)c2cc(NS(=O)(=O)c3cccs3)ccc2O1 | 11 | 6 | -2 | nt | nt | nt | nt
